Test results published in PubChem BioAssay.
Active and inactive are the calls of the source.

Experiments:
[1] = system: Human papillomavirus type 1a protein E7 (residues 44-93); assay: small molecules binding HPV E7 44-93 – biochemical, small-molecule microarray, residues 44-93, 635 nm fluorescence, primary screen (AID 1108); conditions: fluorescence 635 nm, higher = more signal;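 further: E7 fragment applied at 1 µg/mL in TBST for 1 h at 4 C; score combines spot fluorescence with its signal to noise ratio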
[2] = hepatitis C replication reporter changes, two-sided – Huh7 cells, luciferase reporter, HCV replication inhibitor project, primary screen (AID 1109); conditions: Huh7 HCV replicon luciferase reporter, 48 h; higher = more signal;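 further: huh7 hepatoma cells harbouring a luciferase neomycin HCV replicon reporter; luciferase luminescence as measure of HCV replicon replication; test concentration not given here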
[3] = biological target: Left-right determination factor 2 (Homo sapiens) (UniProt O00292); assay: small molecules binding LEFTY2 protein – biochemical, small-molecule microarray, 635 nm fluorescence scan, primary screen (AID 1110); conditions: higher = more signal
[4] = biological target: Calmodulin-1 (Homo sapiens) (UniProt P0DP23); assay: small molecules binding calmodulin-1 with EGTA – biochemical, small-molecule microarray, Cy5-labelled CALM1, profiling panel (AID 1111); conditions: Cy5-CALM1 binding fluorescence, higher = more signal;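 further: labelled calmodulin applied in Tris saline Tween buffer holding calcium plus EGTA and DTT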
[5] = biological target: Calmodulin-1 (Homo sapiens) (UniProt P0DP23); assay: small molecules binding Ca-loaded calmodulin-1 – biochemical, small-molecule microarray, Cy5-labelled CALM1, plus calcium, artefact control for SMM control-protein annotation, profiling panel (AID 1112); conditions: Cy5-CALM1 binding fluorescence, higher = more signal;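 further: score merges spot fluorescence with signal to noise from triplicate slides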
[6] = probe aWnt5a binding to arrayed compounds – biochemical, biotinylated probe, 635/667 nm fluorescence, primary screen (AID 1113); conditions: small-molecule microarray, higher = more signal;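 further: score merges 667 nm fluorescence intensity with signal-to-noise per printed feature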
[7] = probe aShh binding to arrayed compounds – biochemical, biotinylated probe, 635/667 nm fluorescence, primary screen (AID 1114); conditions: small-molecule microarray, higher = more signal;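 further: probe is biotin-labelled aShh protein from a stem cell growth factor screen; measures binding of labelled protein to compounds printed on the slide; score merges feature fluorescence at 667 nm with signal-to-noise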
[8] = probe aNog binding to arrayed compounds – biochemical, biotinylated probe, 635/667 nm fluorescence, primary screen (AID 1115); conditions: small-molecule microarray, higher = more signal;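 further: probe is biotinylated aNog protein used at 0.15 µg/mL for 1 h at 4 C; z-score combines 667 nm fluorescence of each spot with its signal to noise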
[9] = biological target: Torsin-1A-interacting protein 1 (Homo sapiens) (UniProt Q5JTV8); assay: compound microarray binding of lysate hLAP1 – cell lysate, small-molecule microarray, COS7 lysate, 635/667 nm fluorescence, primary screen (AID 1116); conditions: 635 nm fluorescence, higher = more signal
[10] = biological target: Alpha-bungarotoxin (Bungarus multicinctus) (UniProt P60615); assay: compounds binding labelled alpha-BTX control protein – biochemical, small-molecule microarray, Alexa647 label, 635/667 nm fluorescence, artefact control for SMM control protein annotation, profiling panel (AID 1117); conditions: alpha-BTX-A647 binding fluorescence, higher = more signal
Albumin (Bos taurus) = Albumin (Bos taurus) (UniProt P02769); assay: compounds binding labelled BSA control protein – biochemical, small-molecule microarray, Alexa647 label, 635/667 nm fluorescence, artefact control for SMM control protein annotation, profiling panel (AID 1118); conditions: BSA-A647 binding, fluorescence 635 nm, higher = more signal;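 further: score merges 667 nm emission intensity and signal-to-noise per printed compound spot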
[11] = probe aXIP binding to arrayed compounds – biochemical, NeuroSMM set, 635/667 nm fluorescence, primary screen (AID 1119); conditions: small-molecule microarray, higher = more signal, called active from +8 up or from −8 down;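 further: probe is the protein aXip251-270 applied at 1 µg/mL to compound-printed slides; binding of probe to printed compounds measured as 667 nm fluorescence plus signal to noise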
[12] = probe aNOTCH3 binding on compound microarray – biochemical, small-molecule microarray, 635/667 nm fluorescence, primary screen (AID 1120); conditions: higher = more signal;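 further: probe is a biotin-tagged antibody raised against NOTCH3 rather than NOTCH3 protein; score merges spot fluorescence near 667 nm with spot signal to noise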
[13] = probe aNOTCH2 binding on compound microarray – biochemical, small-molecule microarray, 635/667 nm fluorescence, primary screen (AID 1121); conditions: higher = more signal;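 further: score merges feature fluorescence read at 667 nm with its signal to noise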
[14] = biological target: Carbonic anhydrase 2 (Homo sapiens) (UniProt P00918); assay: compounds binding carbonic anhydrase 2 – biochemical, small-molecule microarray, Alexa647-labelled CAII, profiling panel (AID 1122); conditions: CAII-A647 binding fluorescence, higher = more signal
[15] = COS7 lysate on small-molecule microarray, probe aHis, 635 nm (AID 1123); conditions: COS7 cell lysate, fluorescence, higher = more signal;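 further: z-score combines 667nm fluorescence intensity with signal-to-noise per printed compound spot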
[16] = probe aLAP1 signal on lysate-treated microarray – cell lysate, small-molecule microarray, COS7 lysate, primary screen (AID 1124); conditions: probe aLAP1, fluorescence, higher = more signal;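 further: lysate comes from COS7 cells expressing LAP1 and is applied at 0.3 µg/mL; score merges spot fluorescence near 667 nm with signal-to-noise over triplicate slides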
Sam68 (KHDRBS1) = assay: compounds binding KHDRBS1 protein – biochemical, small-molecule microarray, 635 nm fluorescence, primary screen (AID 1125); conditions: higher = more signal;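 further: score merges 667 nm channel intensity with signal to noise over triplicate slides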
[17] = system: Chordin-like protein 2 (CHRDL2); assay: compounds binding chordin-like 2 – biochemical, small-molecule microarray, 635 nm fluorescence, primary screen (AID 1126); conditions: fluorescence 635 nm, higher = more signal;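 further: printed compound slides probed with Chrdl2 protein at 4 µg/mL for 1 h at 4 C; score merges 667 nm emission intensity with signal to noise over three replicate slides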
[18] = biological target: Concanavalin-A (Canavalia ensiformis) (UniProt P02866); assay: compounds binding concanavalin A lectin – biochemical, small-molecule microarray, Alexa647 label, 635 nm, artefact control for SMM control protein annotation, primary screen (AID 1127); conditions: ConA-A647 binding fluorescence, higher = more signal;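 further: z combines 667 nm emission intensity with signal-to-noise across three replicate slides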
Chain of Concanavalin-A (Canavalia ensiformis) (P02866 whole entry, looked up): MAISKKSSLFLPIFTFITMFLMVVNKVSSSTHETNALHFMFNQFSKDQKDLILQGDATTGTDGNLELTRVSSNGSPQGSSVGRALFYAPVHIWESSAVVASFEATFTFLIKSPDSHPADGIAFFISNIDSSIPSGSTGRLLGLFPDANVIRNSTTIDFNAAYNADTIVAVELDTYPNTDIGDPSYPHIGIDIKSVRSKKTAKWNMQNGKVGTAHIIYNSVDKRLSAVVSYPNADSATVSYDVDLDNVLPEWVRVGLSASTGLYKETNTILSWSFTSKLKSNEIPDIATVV

Chain of Albumin (Bos taurus) (P02769 whole entry, looked up): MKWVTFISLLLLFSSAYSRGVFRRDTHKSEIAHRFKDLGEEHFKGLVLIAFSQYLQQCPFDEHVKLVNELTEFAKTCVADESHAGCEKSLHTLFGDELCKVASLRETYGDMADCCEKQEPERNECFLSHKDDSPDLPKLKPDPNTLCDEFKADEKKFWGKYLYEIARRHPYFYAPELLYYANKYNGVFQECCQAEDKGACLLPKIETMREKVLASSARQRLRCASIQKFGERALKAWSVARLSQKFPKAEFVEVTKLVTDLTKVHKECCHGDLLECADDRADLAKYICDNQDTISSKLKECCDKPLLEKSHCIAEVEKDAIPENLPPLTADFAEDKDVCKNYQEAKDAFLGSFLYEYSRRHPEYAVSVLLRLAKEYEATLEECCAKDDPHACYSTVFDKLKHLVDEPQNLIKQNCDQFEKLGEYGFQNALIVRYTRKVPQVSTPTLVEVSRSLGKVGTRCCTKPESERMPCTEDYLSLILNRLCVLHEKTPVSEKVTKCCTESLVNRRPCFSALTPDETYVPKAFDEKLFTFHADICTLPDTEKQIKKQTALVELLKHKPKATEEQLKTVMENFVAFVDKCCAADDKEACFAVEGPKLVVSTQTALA
Chain of Alpha-bungarotoxin (Bungarus multicinctus) (P60615 whole entry, looked up): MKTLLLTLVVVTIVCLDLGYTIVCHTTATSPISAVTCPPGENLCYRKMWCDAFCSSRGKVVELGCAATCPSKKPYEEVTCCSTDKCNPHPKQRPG
Chain of Left-right determination factor 2 (Homo sapiens) (O00292 whole entry, looked up): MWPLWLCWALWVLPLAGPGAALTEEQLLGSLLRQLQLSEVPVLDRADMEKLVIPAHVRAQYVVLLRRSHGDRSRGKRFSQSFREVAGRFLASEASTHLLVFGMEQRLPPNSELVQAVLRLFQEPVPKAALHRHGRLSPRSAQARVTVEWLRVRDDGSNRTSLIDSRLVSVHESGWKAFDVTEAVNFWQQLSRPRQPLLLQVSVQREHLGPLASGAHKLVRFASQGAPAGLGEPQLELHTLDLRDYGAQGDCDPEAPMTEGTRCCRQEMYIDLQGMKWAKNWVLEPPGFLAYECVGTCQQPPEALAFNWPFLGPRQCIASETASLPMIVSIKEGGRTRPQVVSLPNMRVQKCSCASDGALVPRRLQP
Chain of Torsin-1A-interacting protein 1 (Homo sapiens) (Q5JTV8 whole entry, looked up): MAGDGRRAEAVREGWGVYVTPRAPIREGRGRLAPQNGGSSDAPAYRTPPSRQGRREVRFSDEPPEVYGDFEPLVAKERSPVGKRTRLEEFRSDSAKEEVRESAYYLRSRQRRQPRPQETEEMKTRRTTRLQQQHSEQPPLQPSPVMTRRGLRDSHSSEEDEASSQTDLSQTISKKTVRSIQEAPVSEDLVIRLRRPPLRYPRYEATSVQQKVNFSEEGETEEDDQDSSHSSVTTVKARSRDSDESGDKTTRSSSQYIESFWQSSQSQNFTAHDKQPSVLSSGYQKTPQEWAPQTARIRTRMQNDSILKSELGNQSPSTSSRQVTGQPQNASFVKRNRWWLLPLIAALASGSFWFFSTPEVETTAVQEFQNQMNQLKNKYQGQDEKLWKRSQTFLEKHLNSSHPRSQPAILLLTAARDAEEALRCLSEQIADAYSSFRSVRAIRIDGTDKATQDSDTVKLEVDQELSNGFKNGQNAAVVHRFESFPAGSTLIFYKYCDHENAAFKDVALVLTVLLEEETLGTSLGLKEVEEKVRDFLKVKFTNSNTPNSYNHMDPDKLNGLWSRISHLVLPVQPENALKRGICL

SMILES | composite z-score [1] | z-score [2] | composite z-score [3] | composite z-score [4] | composite z-score [5] | composite z-score [6] | composite z-score [7] | composite z-score [8] | composite z-score [9] | composite z-score [10] | composite z-score (Albumin (Bos taurus)) | composite Z-score [11] | composite z-score [12] | composite z-score [13] | composite z-score [14] | composite z-score [15] | composite z-score [16] | composite z-score (Sam68 (KHDRBS1)) | composite z-score [17] | composite z-score [18]
COC(=O)[C@@]1(Cc2ccccc2)[C@H]2c3cc(C(=O)N4CCCC4)n(C)c3C[C@H]2CN1C(=O)c1ccccc1 | 0.123 | -1.45 | -0.302 | 2.57 | 0.961 | -0.0481 | -0.2 | 0.268 | 1.28 | 0.455 | 1.06 | 0.363 (inactive) | 0.347 | -0.138 | 0.912 | 2.35 | 0.711 | -0.0981 | -1.18 | 1.07
COc1ccc([Si](C)(C)[C@@H]2[C@@H](CC(=O)N(CCO)Cc3ccccc3)O[C@]3(C(=O)N(C)c4ccccc43)[C@H]2C)cc1 | 0.906 | -3.95 | 0.813 | 0.773 | -0.193 | -0.0721 | 0.366 | 0.422 | 0.44 | 0.805 | 0.751 | 0.26 (inactive) | 0.0964 | 0.0022 | 0.516 | 0.855 | 0.0123 | 1.31 | 1.43 | 1.12
C=CCNC(=O)[C@@H]1[C@H]2C(=O)O[C@H](c3ccccc3)[C@H](c3ccccc3)N2[C@H](c2ccc(OCCO)cc2)[C@@]12C(=O)Nc1ccccc12 | 1.39 | -1.72 | 0.302 | 0.705 | -0.495 | -0.0179 | 0.0469 | -0.543 | 1.55 | 1.05 | 0.507 | -0.551 (inactive) | 0.0773 | -0.157 | 0.692 | 1.91 | 0.262 | 1.29 | 0.228 | 1.11
COC(=O)[C@@]1(Cc2ccccc2)[C@H]2c3cc(C(=O)N4CCCC4)n(Cc4ccc(C)o4)c3C[C@H]2CN1C(=O)c1ccccc1 | 0.114 | -1.82 | -0.334 | 1.58 | -0.149 | -0.213 | -0.214 | -0.153 | 0.618 | 0.326 | 0.905 | -0.56 (inactive) | 0.415 | 0.0263 | 0.787 | 0.597 | 0.487 | 0.17 | -0.589 | -0.289
CN(C)C(=O)[C@]1(CCC(=O)OC(C)(C)C)N=C(c2ccc(OCCCO)cc2)O[C@@H]1c1ccccc1N=[N+]=[N-] | 1.54 | 0.929 | -0.12 | 1.22 | 0.463 | 0.173 | 0.14 | 1.02 | 2.07 | 1.36 | 0.934 | 0.155 (inactive) | 0.374 | -0.0985 | 0.719 | 3.15 | 0.964 | 1.31 | -0.516 | 0.858
COCCOC(=O)N1C(=O)[C@@]2(c3cc(C#CCC(C(=O)OC)C(=O)OC)ccc31)[C@H](c1ccccc1OCCO)N1[C@H](c3ccccc3)[C@H](c3ccccc3)OC(=O)[C@H]1[C@@H]2C(=O)N1CCc2cc(OC)c(OC)cc2C1 | 1.2 | -1.79 | 0.958 | 1.54 | 0.0013 | -0.363 | -0.148 | -0.289 | 0.496 | 0.942 | 0.534 | 0.405 (inactive) | 0.134 | -0.16 | 0.45 | 0.833 | 0.211 | 1.29 | 0.787 | 1.16
